Abeta yeast res: A-beta toxicity reversal in yeast; yeast expressing A-beta42, growth rescue, OD600, 48 h; response scale: 0% DMSO, 100% iron-clioquinol control; hit rate 0.063% among 410,000; Potency, µM (highest dose often 46.1 µM), hits mostly activators; further: nearly all actives have a fitted effect of over 55% in size
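Yeast A-beta toxicity model in growth medium with pinned compounds, 48 h at 30 C; growth read as absorbance at 600 nm. Normalized to FeCl3/clioquinol equimolar mix (positive) and DMSO (negative).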
aSyn yeast inh: inhibitors of alpha-synuclein toxicity in yeast | Yeast expressing alpha-synuclein, growth rescue, BacTiter-Glo, 24 h | Potency, µM (doses to about 46.1 µM), for inactives: at the highest dose growth rescue (activation), actives largely listed as activators | hit rate 0.14% among 370,000; further: % of control where 0% means no effect; nearly all actives have a fitted effect of over 65% in size
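Screening used galactose-induced yeast with toxic alpha-synuclein levels, exposed to compound for 24 hr at 30 deg C. Cell growth, read with BacTiter-Glo luminescence, gave the measured signal.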
FUS suppressor: suppressors of FUS proteinopathy in yeast; hit rate 0.24% among 390,000; S. cerevisiae FUS-expressing, growth rescue, OD600, 24 h; AID 1347120; Potency, µM (titrated, usually from 76.6 µM), actives largely listed as activators;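 further: plate controls were DMSO vehicle for no effect and reference control for full effect; nearly all actives have a fitted effect of over 55% in size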
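Compound concentration series was pinned onto galactose-induced FUS-expressing yeast seeded at OD 0.005. Plates sat 24hr at 30C; absorbance at 600 nm gave growth. DMSO served as background control.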
TDP-43 yeast inh: inhibitors of TDP-43 toxicity in yeast | TDP-43 expressing yeast growth rescue, BacTiter-Glo, 24 h | Potency, µM (highest dose often 46.1 µM), for the others: top-dose growth rescue (activation), most hits filed as activators | hit rate 1.8% among 410,000 | AID 652104; further: % of control where 0% means no effect; nearly all actives have a fitted effect of over 50% in size
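Readout is BacTiter-Glo luminescence of cell growth, so inhibitors register as activators. TDP-43-expressing yeast at OD600=0.02 in galactose medium, after raffinose pregrowth to mid-log, were incubated with compound for 24 hr at 30 deg C.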
An asterisk follows results filed as active; i = inactive; ? = inconclusive; · = no result given. Hits are enriched below; roughly 2.1% of the tested compounds scored in any of these assays. The call rests on the fitted dose curve; in most records, active means well fitted curve in the direction sought with a large enough effect; inconclusive means small, poorly fitted or top-dose-only effect, or another doubt; inactive means no such curve, though single readings can be large; an effect the other way counts as inactive or inconclusive. Potency means the concentration at half of the fitted maximal effect.

SMILES | Abeta yeast res | aSyn yeast inh | FUS suppressor | TDP-43 yeast inh
CN(CC1COc2ccccc2O1)c1nc(-c2cccnc2)nc2ccccc12 (configuration not stated) | i | -16% | i | 8.9µM*
Cc1oc(-c2ccccc2)nc1CN1C(=O)C(C)N=C(c2ccccc2F)c2cc(Cl)ccc21 (configuration not stated) | i | -29% | i | ?
C[C@]12CC[C@H]3C(=CCc4cc(O)ccc43)[C@@H]1CCC2=O | i | 2% | i | 10µM*
CCCn1c(C)c(C(=O)c2ccc3ccccc3c2)c2ccccc21 | · | -16% | · | ·
O=C1NC(=S)NC(=O)C1=Cc1ccc(OCc2ccccc2)cc1 | ? | -67% | i | 18µM*
COc1nnc(-c2ccc(N3CCCCC3)c(NC(=O)c3ccccc3)c2)c2ccccc12 | i | · | i | ?
O=C(CCn1c(=O)oc2ccccc21)N1CCN(c2ccccc2Cl)CC1 | i | 7% | i | 13µM*
C/C(=N\NC(N)=S)C12CC3CC(CC(C3)C1)C2 | ? | 6% | i | 14µM*
CCC(c1nnnn1-c1ccc2c(c1)OCCO2)N1CCC(n2c(=O)[nH]c3ccccc32)CC1 (configuration not stated) | i | -13% | i | 16%
COC(=O)[C@@H]1N=C(c2ccc(OC)cc2)O[C@]12C(=O)N(Cc1ccc(OC)cc1)c1ccccc12 | i | 2% | 14µM* | -18%
CCOc1ccc(CN2C(=O)c3ccccc3Sc3ccc(C(=O)N4CCC5(CC4)OCCO5)cc32)cc1 | i | · | ? | 13µM*
Cn1c(C(=O)NCCOc2ccccc2Cl)cc(=O)n(C)c1=O | i | -7% | i | -33%
Cc1cccc(OCCn2cccc2/C=C2/C(=O)NC(=O)N(Cc3ccco3)C2=O)c1 | i | 4% | i | 1%
CCC(=NCCO)c1c(O)n(C2CCCCC2)c(=O)[nH]c1=O | i | 0% | i | 25%
CC(C)CC(NC(=O)CCCNC(=O)CCC(=O)OC1O[C@H]2OC3(C)CC[C@H]4[C@H](C)CCC(C1C)C24OO3)C(=O)O (some centres not stated) | i | -2% | i | 20µM*
O=C1NC(=O)C(=Cc2ccccc2Oc2ccc(F)cc2)C(=O)N1 | i | -4% | i | -13%
CCOC(=O)c1c(NC(NC(=O)CF)C(Cl)(Cl)Cl)sc2c1CCCC2 (configuration not stated) | i | 10% | i | 22µM*
COc1cc(Cn2c(=O)oc3ccc(C)cc32)ccc1OC(C)C | i | -6% | i | 35µM*
COC(=O)C1=C(c2cccc(OCc3ccccc3)c2)C[C@@H]2CC[C@H]1N2C(=O)NCc1ccc2[nH]ccc2c1 | i | -5% | 8.9µM* | -1%
c1ccc2sc(C3(N4CCCCC4)CCCCC3)cc2c1 | · | 4% | · | ·
COC(=O)c1ccc(N2C(=O)CC(N3CCC(O)(c4ccc(Br)cc4)CC3)C2=O)cc1 (configuration not stated) | i | 7% | i | 6.3µM*
Oc1ccc2c3c1O[C@H]1c4oc5ccccc5c4C[C@@]4(O)C(C2)N(CC2CC2)CCC314 (some centres not stated) | · | 2% | · | ·
CC(C)(O)[C@H]1O[C@H]2CC[C@@]3(C)[C@@](O)(CC[C@H]4Cc5c([nH]c6ccccc56)[C@@]43C)C2=CC1=O | ? | 3% | ? | 22µM*
CCC(=O)Nc1ccc(C(=O)OCc2ccccc2Cl)cc1 | i | -25% | · | ?
CC12CCC(=O)C=C1CCC1C2CCC2(C)C(O)CCC12 (configuration not stated) | i | -1% | i | 27%
SMILES | Abeta yeast res | aSyn yeast inh | FUS suppressor | TDP-43 yeast inh
N#Cc1ccccc1Cn1cc(C(=O)c2ccco2)c2ccccc21 | i | 2% | i | 15%
COc1ccc(Nc2nc(N)nc(CSc3nc4ccccc4s3)n2)cc1 | i | · | ? | 20µM*
C=CCCC[C@@H]1OC(=O)CNC(=O)C([C@@H](C)CC)NC(=O)[C@@H]2CCCN2C(=O)C([C@@H](C)CC)OC(=O)[C@H](Cc2ccccc2)N(C)C(=O)[C@H](C(C)C)NC(=O)C1(C)C (some centres not stated) | i | 11% | 4µM* | -2%
Cc1ccccc1C(=O)Nc1ccc2nc(SCC(=O)N(C)c3ccccc3)sc2c1 | i | · | ? | 35µM*
Cc1onc(-c2ccccc2)c1C(=O)N[C@@H]1C(=O)N2C1SC(C)(C)[C@@H]2C(=O)O (some centres not stated) | i | 0% | i | ?
COc1ccccc1N=Nc1ccc(N)c(C)c1 | i | -7% | i | ?
CCCNc1nc(-c2cc(C(=O)Nc3ccccc3)on2)cc(C(C)C)n1 | i | 13µM* | i | 18µM*
S=C(NCCc1ccccc1)N1Cc2cc(Br)ccc2-n2nncc2C1 | ? | ? | i | 22µM*
CCN(CC)C(=O)c1ccc2c(c1)C1C(Cl)C(Sc3ccccc3[N+](=O)[O-])CC1C(C(=O)O)N2 (configuration not stated) | i | -23% | 40µM* | -34%
COc1cccc(C(C)(O)c2nc(-c3cccc(F)c3)cs2)c1 (configuration not stated) | ? | 0% | i | ?
CC(C)Oc1cccc(NC(=O)c2cccn(Cc3ccc4c(c3)OC(F)(F)O4)c2=O)c1 | i | 11% | i | 23%
COc1c(C)cc(Br)cc1C(=O)Nc1ccc(-c2nc3ncccc3o2)cc1 | i | · | i | ?
Cc1ccccc1CS(=O)(=O)Cc1ccc(C(=O)N2CCC3(CC2)OCCO3)o1 | i | 3% | i | -7%
C[C@H](CCC(=O)O)[C@H]1CC[C@H]2[C@@H]3[C@H](O)C[C@@H]4C[C@H](O)CC[C@]4(C)[C@H]3CC[C@]12C | i | 6% | ? | 22µM*
Nc1c(Br)cc([N+](=O)[O-])cc1[N+](=O)[O-] | i | 1% | i | 13µM*
c1ccc(C2c3ccccc3-n3nncc3CN2CC2CCCCC2)cc1 (configuration not stated) | i | -29% | i | 16µM*
CN(CC(=O)NC1CCCC1)S(=O)(=O)c1cccc(Cl)c1 | i | 6% | i | ?
COC(=O)C1=C(c2cccc(OCc3ccccc3)c2)C[C@@H]2CC[C@H]1N2C(=O)NCc1ccc(F)cc1 | i | -13% | ? | 23%
N#CC1(c2ccccc2)CCN(C2CC(=O)N(c3ccc(F)cc3)C2=O)CC1 (configuration not stated) | i | -1% | i | -1%
O=C1N(c2ccc(Cl)cc2)C(c2cccnc2)N2CCCN12 (configuration not stated) | i | ? | i | 35µM*
CC(C)(C)C(O)C(Oc1ccc(Cl)cc1)n1cncn1 (configuration not stated) | ? | ? | i | 2.5µM*

Assay outcomes (PubChem)
